# Experimental data: PubChem BioAssay
# A number with no mark means an inactive call. For some of these results: Entries with a potency or affinity are not part of this list. Activity calls are given as the source filed them. Unless noted, how the calls were made is not given here.
# Assays:
# [1] = antimalarial activity against Dd2 strain (AID 2302;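 active means growth inhibition above 50% at the single 2 µM test dose, taken to imply half-maximal potency below 2 µM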;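 further: 0% = DMSO untreated growth and 100% = chloroquine plus artemisinin killed control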); conditions: P. falciparum Dd2 in RBCs, LDH growth readout, 72 h; at 2 µM; stronger effect = higher value
# [2] = HepG2 cytotoxicity, primary screen, cytotoxicity control for P. falciparum antimalarial project, cell-based, ATP luminescence (AID 2303;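 active means inhibition above 50%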;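 further: 0% = DMSO wells and 100% = digitonin-killed cells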); conditions: HepG2 viability, 24-48 h, at 10 µM, stronger effect = higher value
# [3] = target: L-lactate dehydrogenase (Plasmodium falciparum (isolate CDC / Honduras)) (UniProt Q27743); experiment: PfLDH activity inhibition – cell lysate, 3D7 strain, counter-screen for P. falciparum growth inhibition project (AID 2304);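 further: 0% = vehicle and 100% = reference inhibitor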; conditions: P. falciparum 3D7 crude extract, LDH APAD/NBT absorbance; at 2 µM; stronger effect = higher value
# Sequence of L-lactate dehydrogenase (Plasmodium falciparum (isolate CDC / Honduras)) (Q27743 whole entry, looked up): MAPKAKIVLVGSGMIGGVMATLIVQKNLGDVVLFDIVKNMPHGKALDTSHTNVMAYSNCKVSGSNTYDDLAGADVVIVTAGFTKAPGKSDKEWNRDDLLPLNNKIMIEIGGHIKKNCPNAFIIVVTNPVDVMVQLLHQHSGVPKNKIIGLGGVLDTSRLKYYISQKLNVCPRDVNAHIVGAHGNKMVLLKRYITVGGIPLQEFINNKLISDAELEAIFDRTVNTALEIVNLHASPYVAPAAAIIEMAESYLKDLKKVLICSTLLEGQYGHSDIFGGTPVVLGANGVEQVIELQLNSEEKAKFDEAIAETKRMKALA
# [4] = inhibition of 3D7 malaria parasite growth – strain 3D7 (AID 2306);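 further: 0% = DMSO wells and 100% = chloroquine plus artemisinin control wells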; conditions: P. falciparum 3D7 erythrocytic growth, LDH absorbance, 72 h; at 2 µM; stronger effect = higher value
# [5] = target: Calcium-dependent protein kinase 1 (Plasmodium falciparum (isolate 3D7)) (UniProt P62344); experiment: PfCDPK1 kinase inhibitors, biochemical, TCAMS library (AID 1159585; cut-off not given, nearly all actives have IC50 up to about 0.98 µM;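 further: inhibitors leave more ATP so luminescence rises with inhibition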); conditions: recombinant PfCDPK1, Kinase-Glo ATP depletion luminescence
# Sequence of Calcium-dependent protein kinase 1 (Plasmodium falciparum (isolate 3D7)) (P62344 whole entry, looked up): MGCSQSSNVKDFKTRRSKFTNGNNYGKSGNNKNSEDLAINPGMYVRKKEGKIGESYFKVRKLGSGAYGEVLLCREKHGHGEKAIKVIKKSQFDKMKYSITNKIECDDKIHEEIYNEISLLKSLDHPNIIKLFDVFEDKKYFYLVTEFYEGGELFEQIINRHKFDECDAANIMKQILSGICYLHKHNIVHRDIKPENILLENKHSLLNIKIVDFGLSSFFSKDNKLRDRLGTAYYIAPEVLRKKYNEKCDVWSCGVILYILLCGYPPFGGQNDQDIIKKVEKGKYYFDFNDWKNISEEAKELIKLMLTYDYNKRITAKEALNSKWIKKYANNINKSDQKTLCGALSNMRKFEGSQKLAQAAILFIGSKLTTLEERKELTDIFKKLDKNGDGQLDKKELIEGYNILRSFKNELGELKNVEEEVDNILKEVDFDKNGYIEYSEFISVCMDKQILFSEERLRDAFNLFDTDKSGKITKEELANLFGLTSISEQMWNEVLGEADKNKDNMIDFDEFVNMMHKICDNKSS
# [6] = target: Plasmodium falciparum protein kinase 6 (PK6, PF3D7_1337100) (UniProt Q8IDW1); experiment: PfPK6 kinase inhibitors, biochemical, TCAMS library (AID 1159586); conditions: recombinant PfPK6, Kinase-Glo ATP depletion luminescence
# Sequence of Plasmodium falciparum protein kinase 6 (PK6, PF3D7_1337100) (Q8IDW1 1-305): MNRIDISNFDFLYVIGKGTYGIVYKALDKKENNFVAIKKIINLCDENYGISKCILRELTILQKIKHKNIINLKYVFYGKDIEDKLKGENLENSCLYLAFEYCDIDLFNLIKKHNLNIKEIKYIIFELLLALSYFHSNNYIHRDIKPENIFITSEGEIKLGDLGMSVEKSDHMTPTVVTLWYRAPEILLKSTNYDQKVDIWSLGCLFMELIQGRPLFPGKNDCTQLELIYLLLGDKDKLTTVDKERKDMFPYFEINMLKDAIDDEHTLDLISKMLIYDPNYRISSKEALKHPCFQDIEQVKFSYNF
# [7] = target: Protein kinase 7 (PK7), Plasmodium falciparum 3D7 (PF3D7_0213400) (UniProt Q7YTF7); experiment: inhibition of Plasmodium PK7 catalytic activity – biochemical, TCAMS antimalarial set, Kinase-Glo luminescence (AID 1159587); conditions: recombinant PfPK7, Kinase-Glo ATP depletion luminescence
# Sequence of Protein kinase 7 (PK7), Plasmodium falciparum 3D7 (PF3D7_0213400) (Q7YTF7 1-343): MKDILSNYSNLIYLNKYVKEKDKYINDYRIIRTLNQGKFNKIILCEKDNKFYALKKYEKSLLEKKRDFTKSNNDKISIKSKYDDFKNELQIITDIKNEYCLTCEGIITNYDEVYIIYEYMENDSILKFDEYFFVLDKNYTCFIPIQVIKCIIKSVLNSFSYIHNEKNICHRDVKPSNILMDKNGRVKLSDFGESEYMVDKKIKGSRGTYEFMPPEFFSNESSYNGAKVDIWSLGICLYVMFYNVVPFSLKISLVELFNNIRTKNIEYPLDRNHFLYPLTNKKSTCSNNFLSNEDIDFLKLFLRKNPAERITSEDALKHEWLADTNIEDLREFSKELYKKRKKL
# [8] = target: Calcium-dependent protein kinase 4 (Plasmodium falciparum (isolate 3D7)) (UniProt Q8IBS5); experiment: PfCDPK4 kinase inhibitors, biochemical, TCAMS library (AID 1159588; cut-off not given, nearly all actives have IC50 up to about 0.91 µM); conditions: recombinant PfCDPK4, Kinase-Glo ATP depletion luminescence
# Sequence of Calcium-dependent protein kinase 4 (Plasmodium falciparum (isolate 3D7)) (Q8IBS5 whole entry, looked up): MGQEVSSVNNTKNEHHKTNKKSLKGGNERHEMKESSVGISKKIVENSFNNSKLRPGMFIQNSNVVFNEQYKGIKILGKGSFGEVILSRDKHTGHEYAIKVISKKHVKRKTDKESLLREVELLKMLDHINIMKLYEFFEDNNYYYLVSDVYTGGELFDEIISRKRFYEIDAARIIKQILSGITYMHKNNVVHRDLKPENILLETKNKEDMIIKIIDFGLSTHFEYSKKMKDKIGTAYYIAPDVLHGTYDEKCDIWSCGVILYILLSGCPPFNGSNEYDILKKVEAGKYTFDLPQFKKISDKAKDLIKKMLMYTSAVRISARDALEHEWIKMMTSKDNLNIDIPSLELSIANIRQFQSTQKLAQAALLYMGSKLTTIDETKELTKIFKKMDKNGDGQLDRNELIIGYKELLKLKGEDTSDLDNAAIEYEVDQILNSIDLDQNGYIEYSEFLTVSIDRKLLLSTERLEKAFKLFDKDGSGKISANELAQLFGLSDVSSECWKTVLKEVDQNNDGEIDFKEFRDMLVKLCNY
SMILES,growth inhibition [1],inhibition [2],inhibition [3],growth inhibition [4],outcome [5],outcome [6],outcome [7],outcome [8]
COc1ccccc1CCC(C)(C)NC(=O)CC(CCc1ccccc1)Nc1ccc(C#N)c2ccccc12 (stereo not drawn),65% (active),6%,0%,94% (active),inactive,inactive,inactive,inactive
COc1ccc(NC(=O)[C@H](C)Nc2cc(C)nc(NCC3CCCCC3)n2)cc1,13%,12%,-3%,92% (active),inactive,inactive,inactive,inactive
CNc1nc(Nc2ccccc2C)nc2ccccc12,81% (active),17%,-1%,101% (active),inactive,inactive,inactive,inactive
c1cc(CN2CCCCC2)cc(-c2csc(-c3nc4ccccc4[nH]3)c2)c1,16%,26%,4%,90% (active),inactive,inactive,inactive,inactive
O=C(Nc1ccc(Br)cc1)c1cc(Br)ccc1NS(=O)(=O)c1cc(C(F)(F)F)cc(C(F)(F)F)c1,67% (active),68% (active),-7%,85% (active),inactive,inactive,inactive,inactive
CCOc1cc(CC)ccc1C1CCN(CCN2CCC(CNC(=O)c3ccc(-c4ccc(C#N)cc4)cc3)CC2)CC1,100% (active),53% (active),5%,89% (active),inactive,inactive,inactive,inactive
COc1ccc(-c2ccc(NC(=O)c3ccc(C#N)cc3)cc2)cc1CN1CCC(O)CC1,28%,24%,7%,94% (active),inactive,inactive,inactive,inactive
CCc1ccc(NC(=O)c2ccc(CN3CCCN(Cc4cccc(C)c4)CC3)cc2)cc1,-4%,53% (active),1%,80% (active),inactive,inactive,inactive,inactive
CC(C)[C@H](NC(=O)c1ccc(O)c(-c2ccc(Cl)c(Cl)c2)c1)C(=O)NC1CCCCCC1,99% (active),-4%,-2%,99% (active),inactive,inactive,inactive,inactive
FC(F)(F)c1ccc2c(NCCNc3ccnc4cc(C(F)(F)F)ccc34)ccnc2c1,100% (active),21%,1%,101% (active),inactive,inactive,inactive,inactive
CN(CCO)Cc1ccc(-c2ccc(NS(=O)(=O)c3cccc4cccnc34)cc2)cc1,84% (active),28%,-1%,99% (active),inactive,inactive,inactive,inactive
CC(=O)Nc1ccc(OCCN(Cc2ccccc2OC(F)(F)F)c2ccc(C(F)(F)F)c(C#N)c2)c(Cl)c1,96% (active),8%,5%,96% (active),inactive,inactive,inactive,inactive
Cc1cc(NN=Cc2ccccc2F)c2cc(F)ccc2n1,97% (active),9%,-5%,101% (active),inactive,inactive,inactive,inactive
CC(Cc1ccc(NC(=O)c2ccc(CNCc3ccccc3)cc2)cc1)N(CCc1cccc(Cl)c1)C(=O)OC(C)(C)C (stereo not drawn),2%,16%,-2%,95% (active),inactive,inactive,inactive,inactive
CC(Cc1ccc(C(=O)Nc2ccc(CC(C)NCCc3cccc(Cl)c3)cc2)cc1)NCCc1ccc(C(F)(F)F)cc1 (stereo not drawn),88% (active),98% (active),-4%,101% (active),inactive,inactive,inactive,inactive
COc1ccc2nccc([C@@H](O)CN3CCC(c4cc(-c5ccc(Cl)cc5)n[nH]4)CC3)c2n1,56% (active),43%,0%,97% (active),inactive,inactive,inactive,inactive
Fc1ccc(C=NNc2nc3ccccc3[nH]2)cc1,58% (active),-7%,-2%,98% (active),inactive,inactive,inactive,inactive
O=C1c2ccccc2C(=O)N1CCOc1c(Br)cc(Br)cc1CNCCCNc1cc(=O)c2ccccc2[nH]1,12%,10%,-6%,92% (active),inactive,inactive,inactive,inactive
Cc1cccc2[nH]c(-c3cccc(-c4ccc(NC(=O)COc5ccccc5C(N)=O)cc4)c3)nc12,47%,18%,-8%,101% (active),inactive,inactive,inactive,inactive
CC(C)c1ccc(OCC(O)CN(CCN2CCOCC2)C(=O)Nc2ccc(Br)cc2)cc1 (stereo not drawn),44%,6%,-2%,98% (active),inactive,inactive,inactive,inactive
O=C(NCCCCN1CCC(c2ccc3c(c2OCCN2CCCC2=O)CCCC3)CC1)c1ccc(-c2ccc(C(F)(F)F)cc2)cc1,1%,56% (active),1%,88% (active),inactive,inactive,inactive,inactive

SMILES,growth inhibition [1],inhibition [2],inhibition [3],growth inhibition [4],outcome [5],outcome [6],outcome [7],outcome [8]
O=C(Nc1cccc(CN2CCN(C(=O)c3cccc(F)c3)CC2)c1)c1ccco1,55% (active),7%,4%,88% (active),inactive,inactive,inactive,inactive
O=C(/C=C/c1ccc(Cl)c(Cl)c1)NCCCCCN1CCC(NC(=O)Nc2cccc(Cl)c2F)CC1,30%,75% (active),4%,101% (active),inactive,inactive,inactive,inactive
Cc1ccccc1C1CCN(C2CCC(NC(=O)/C=C/c3cccc(Cl)c3)CC2)CC1 (stereo not drawn),34%,70% (active),-3%,98% (active),inactive,inactive,inactive,inactive
COc1cc(C(=O)NC2CCN(Cc3ccccc3)CC2)ccc1-c1nc2cc(Cl)c(C)cc2[nH]1,97% (active),-3%,0%,99% (active),inactive,inactive,inactive,inactive
N=C1c2ccccc2CN1CC(=O)c1ccc(Cl)c(Cl)c1,16%,1%,0%,98% (active),inactive,inactive,inactive,inactive
O=C(Nc1cccc(-c2cccc(-c3nc4ccccc4[nH]3)c2)c1)c1cccnc1,14%,12%,-3%,95% (active),inactive,inactive,inactive,inactive
CC(O)CNc1nc2ccccc2n1CC(=O)Nc1cccc(C(=O)Nc2cccc(C(F)(F)F)c2)c1 (stereo not drawn),95% (active),2%,0%,99% (active),inactive,inactive,inactive,inactive
N#Cc1ccc(N(CCOC(=O)c2ccccc2)Cc2ccccc2C(F)(F)F)cc1C(F)(F)F,67% (active),6%,-1%,92% (active),inactive,inactive,inactive,inactive
Cc1ccccc1NC1=NC(=S)N(c2cccc(C(F)(F)F)c2)C12CCC(C(C)(C)C)CC2 (stereo not drawn),25%,9%,5%,95% (active),inactive,inactive,inactive,inactive
O=C(NC1CC1)c1cnc(N2CCC(COc3cccc(F)c3)CC2)c(Cl)c1,87% (active),1%,5%,89% (active),inactive,inactive,inactive,inactive
O=S(=O)(NCCN1CCCC1)c1ccc(-c2ccc(CNCc3ccsc3)cc2)cc1F,40%,27%,0%,96% (active),inactive,inactive,inactive,inactive
CS(=O)(=O)c1cccc(-c2cnc(N)c3cc(-c4ccc(F)cc4)ccc23)c1,33%,28%,4%,91% (active),inactive,inactive,inactive,inactive
Cc1cc(Nc2ccc(Oc3ccc(Cl)cc3)cc2)nc(N)n1,71% (active),49%,7%,101% (active),inactive,inactive,inactive,inactive
CN(C(=O)/C=C/c1cc(C(F)(F)F)ccc1F)C1CCN(CCCCCNC(=O)/C=C/c2ccc(Cl)c(Cl)c2)CC1,68% (active),71% (active),3%,101% (active),inactive,inactive,inactive,inactive
CN1CCN(c2cc(NC(=O)Nc3cccc(Cl)c3Cl)ccc2Cl)CC1,21%,2%,2%,102% (active),inactive,inactive,inactive,inactive
O=C(NC1CC1)c1ccc(N2CCN(Cc3ccc(Cl)cc3)CC2)nc1,81% (active),16%,3%,84% (active),inactive,inactive,inactive,inactive
Cc1ccc(NC(=O)c2ccc3nccnc3c2)cc1OC1CCN(Cc2ccc(F)cc2)CC1,24%,16%,4%,87% (active),inactive,inactive,inactive,inactive
c1ccc(CSC2=NNC(c3ccccn3)S2)cc1 (stereo not drawn),65% (active),6%,0%,80% (active),inactive,inactive,inactive,inactive
O=C(Nc1cc(=O)[nH]c2nc(-c3ccccc3)nn12)C1CCCCC1,89% (active),-9%,-4%,86% (active),inactive,inactive,inactive,inactive
CN1CCCN(Cc2cccc(-c3ccc(NC(=O)c4ccc(Cl)cc4)cc3)c2)CC1,35%,31%,-5%,97% (active),inactive,inactive,inactive,inactive
